Measurements: PubChem BioAssay AID1490 (National Center for Advancing Translational Sciences (NCATS), 2009)
Hit rate of the full screen: of about 310,000 compounds, about 11,000 (3.5%) were called active. Another 4% or so got no clear call; they are omitted. The call rests on the fitted dose curve; in most records, active means well fitted inhibition curve with a large enough effect; inconclusive means small, poorly fitted or top-dose-only effect, or another doubt; inactive means no such curve, though single readings can be large or run the other way. What follows is part of a selection rich in actives, with near analogues and random picks from the rest.

target: 4'-phosphopantetheinyl transferase ffp (Bacillus subtilis) (UniProt Q9F4F7); test: qHTS Assay for Inhibitors of Bacillus subtilis Sfp phosphopantetheinyl transferase (PPTase); settings: Biochemical Sfp PPTase activity;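 further: the enzyme is Sfp with the accession as filed and its product quenches rhodamine fluorescence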;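 on Largest response in the series, negative = inhibition: 0% = enzyme reaction without inhibitor and -100% = no enzyme wells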
How it was run: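 Fluorescence-quenching assay with 15 nM Sfp, 5 uM rhodamine-CoA and 12.5 uM BHQ-2-labelled ybbR peptide in pH 7.6 Hepes/MgCl2 buffer. Enzyme was pre-incubated with compound for 15 min at room temperature. Rate was taken from the 30-min fluorescence change (525/598 nm).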
Potency means the concentration at half of the fitted maximal effect.

Largest response in the series, negative = inhibition, inactive:
CC(CC(=O)N1CCN(c2ccccc2)CC1)S(=O)(=O)c1ccc2c(c1)NC(=O)CS2 (stereo not given) 13.4%
Cc1ccc(C(=O)NCCN2CCOCC2)cc1C 11.9%
O=[N+]([O-])c1ccc(N2CCSCC2)cc1O 17.8%
CCOc1ccc(S(=O)(=O)N2CCC(C(=O)NCc3ccccn3)CC2)cc1Cl 5.52%
Cc1nn(-c2ccccc2)c2c1c(C)c(CCC(=O)NCC1CCCO1)c(=O)n2C (stereo not given) 20.2%
O=c1cc(-c2ccc(O)cc2)oc2c([C@@H]3O[C@H](CO)[C@@H](O)[C@H](O)[C@H]3O)c(O)cc(O)c12 -2.52%
CCOC(=O)c1cccc(NS(=O)(=O)c2c(C(=O)N3CCCCCC3)c(C)n(C)c2C)c1 2.36%
Cc1ccc(NC(=O)Nc2cccnc2)cc1 2.48%
CC1CCCC(C)N1C(=O)CSc1nnnn1C1CCCC1 (stereo not given) 18.7%
Cc1cc(Cl)ccc1OCCCC(=O)Nc1cccc(-n2cnnn2)c1 1.31%
CC(C)(C)c1cc(=O)n2c(nc3ccccc32)[nH]1 30.5%
COc1ccc(CN2CCNC(=O)C2CC(=O)NCc2cn[nH]c2-c2ccccc2)c(F)c1 (stereo not given) 15.4%
COc1ccc(N(C(=O)c2snc(C(N)=O)c2N)C(C(=O)NC2CCCC2)c2ccc(C)o2)c(OC)c1 (stereo not given) -2.29%
Cc1ccc(C)c(OCCC(=O)OCC(=O)N2CCN(c3ccccc3)CC2)c1 -6.17%
O=C(Cn1nc([N+](=O)[O-])nc1Br)NC1CCCCC1 16.4%
COc1ccc(OCC(=O)Nc2nnc(-c3ccco3)s2)cc1 -15%
COc1ccc(-c2cc(=O)oc3cc(OC(C)C(=O)NCC4CCC(C(=O)O)CC4)ccc23)cc1 (stereo not given) 18.5%
CCC(C)[C@H](NC(=O)N1c2ccccc2NC(=O)[C@@H]1C(C)C)C(=O)N[C@@H](Cc1ccccc1)C(=O)O (stereo not given in full) 13.4%
CSc1ccc(CCNC(=O)CS(=O)(=O)Cc2nc(-c3ccccc3F)oc2C)cc1 17.7%
CCCCN1C(=O)C(C)=C(C)C1OCCc1ccc(OC)c(OC)c1 (stereo not given) 14%
O=C(CN1CCN(S(=O)(=O)/C=C/c2ccccc2)CC1)NC(=O)NCc1ccco1 -18.1%
CCCn1cc(S(=O)(=O)c2ccc(C)cc2)c(=O)c2cc(OCC)ccc21 0.066%
CC(OC(=O)c1ccc2noc(-c3ccccc3)c2c1)C(N)=O (stereo not given) 9.21%
CC(=O)Nc1cccc(NC(=O)CSc2nccn2Cc2ccc(F)cc2)c1 11.3%
COc1ccc(NS(=O)(=O)c2cccc3nsnc23)cc1Cl 13.3%
COc1ccc2c(C(=O)c3ccc(C)cc3)n(CCC(N)=O)[n+]([O-])c2c1 -4.94%
Cc1cc(=O)n2nc(N3CCCC(C(=O)NCc4cccc(Cl)c4)C3)sc2n1 (stereo not given) 8.1%
Cn1c(=O)n(Cc2ccco2)c(=N)c2c3c(sc21)CCCC3 -9.41%
COc1ccc(N=Nc2c(-c3ccc(OC)cc3)[nH]oc2=O)cc1 24.2%
O=C(CCn1nnnc1CN1CCOCC1)N1CCC(c2ccccc2Cl)C1 (stereo not given) 10.9%
CCOc1ccc(C(=O)CCN2CCOCC2)cc1 -10.8%
CCOc1ccc2nc(Nc3nc4ccc(NC(C)=O)cc4s3)sc2c1 -21.4%
COC(=O)c1[nH]c2cccc(C)c2c1NC(=O)CN1CCCc2ccccc21 -4.7%
Cc1ccc(Cn2cc(C(=O)NN)c(=O)c3ccc(F)cc32)cc1 10.7%
O=C(NN1C(=O)C2C(C1=O)C1C=CC2C12CC2)c1ccccc1Cl (stereo not given) 12.4%
COC(=O)CN1C(=O)[C@H]2[C@@H](C3CC3)N3C(=O)CN(Cc4ccc(-c5ccccc5)cc4)C(=O)[C@@]3(Cc3ccccc3)[C@H]2C1=O 13%
Nc1nc(NCc2ccccc2)n(-c2ccccc2)n1 16.4%
CCN(CC)S(=O)(=O)c1cc([N+](=O)[O-])ccc1N=Nc1c(O)n(C)c2ccccc12 22.9%
C=C(C(C)=O)C(O)c1ccc([N+](=O)[O-])cc1 (stereo not given) -25.7%
Cc1cc(=O)[nH]c(N/N=C/c2c(C)nn(-c3ccccc3Cl)c2Cl)n1 -9.72%
COc1ccc(N(CC(=O)NCC2CCCO2)C(=O)CCC(=O)Nc2nccs2)c(OC)c1 (stereo not given) 26.6%
Cn1c(SCC(=O)N2CCCC2)nnc1-c1cccs1 5.11%
Cc1ccc(C(=O)N/C(=C\c2ccc(F)cc2)C(=O)NCCN2CCOCC2)cc1 8.47%
O=C(Nc1ccc(Cl)cc1)c1cccc(OC(=S)N2CCOCC2)c1 5.61%
CCOc1ccc(C(=O)COC(=O)c2ccc(-n3cnnn3)cc2)cc1 8.76%
COc1cc(S(=O)(=O)Nc2ncn[nH]2)ccc1Cl -14.8%
COc1cc(OC)cc(C(=O)Nc2nnc(SCC(=O)NCC3CCCO3)s2)c1 (stereo not given) -4.79%
Cc1ccc(OCCOc2cccc(/C=N/NC(N)=O)c2)cc1 9.7%
CCOc1ccccc1NC(=O)Cc1cccs1 13.9%
CC1=C(C(=O)NC2CC(C)(C)Cc3c2cnn3-c2ccc(C)cc2)OCCO1 (stereo not given) 15.5%
Cc1cccc(OP(=O)(Nc2c(C)n(C)n(-c3ccccc3)c2=O)Oc2cccc(C)c2)c1 2%
CC/C=C\C/C=C\C/C=C\C/C=C\C/C=C\C/C=C\CCC(=O)NC(C)C(=O)O (stereo not given) -29.1%
Cc1nc2ccccc2n1CC(O)c1ccccc1 (stereo not given) 2.21%
CC(C)(C)C(=O)NC(NC(=S)Nc1ccc(S(N)(=O)=O)cc1)C(Cl)(Cl)Cl (stereo not given) 7.73%
Cc1nc(-c2ccc(Cl)cc2)sc1C(=O)NN 5.7%
COc1ccc(N2CCN(C(=O)c3ccc(N4CCCCS4(=O)=O)cc3)CC2)cc1 1.49%
CCc1nccn1CCC(=O)N1CCCC(N2CCN(c3ccccc3F)CC2)C1 (stereo not given) 1.37%
CCOCCCNc1nc(-c2ccccc2)nc2ccccc12 14.7%
NC(=O)CC(NC(=O)Cc1ccc(Br)cc1)c1ccc(NC2CC3CCC2C3)c([N+](=O)[O-])c1 (stereo not given) 15.4%
CCOc1ccc(S(=O)(=O)Nc2ccc(OC)nc2)cc1 11.7%
O=C(N/C(=C\c1ccc([N+](=O)[O-])cc1)C(=O)N1CCOCC1)c1cccc(Br)c1 3.86%
CCCN(CCc1ccccc1)C1CCc2c(O)cccc2C1 (stereo not given) 21.2%
CC(O)COc1ccccc1 (stereo not given) 12.6%
CCCn1c(CCNc2nc(-c3ccc(OC)cc3)cs2)nc2ccccc21 -0.532%
CCOC(=O)CC1(NC(=O)c2cc(COc3cncc(Cl)c3)on2)CCCCC1 -1.1%
Cc1ccc(C2C3=C(Nc4[nH]n(-c5ccccc5)c(=O)c42)c2ccccc2C3=O)cc1 (stereo not given) -4.89%
COc1ccc(N2C(=O)C3CCCN3C2c2cccs2)cc1 (stereo not given) -3.66%
O=C(c1cccc(F)c1)N1CCC2(CC1)CCN(c1ccccc1)CC2 2.37%
C=CCn1c(CCc2ccc(OC(C)C)cc2)n[nH]c1=S 14.2%
Cc1ccc(NS(=O)(=O)c2ccc3c(c2)oc(=O)n3C)c(C)c1 5.37%
COc1ccc(C(CCN2CCOCC2)c2c(OC)cc(OC)c3c2OC(=O)CC3c2ccc(OC)cc2)cc1 (stereo not given) -11.3%
Cc1ccccc1NC(=O)CCOc1ccccc1 2%
O=C(CN1CCN(c2ccc(F)cc2)CC1)Nc1ccccc1 -1.74%
Cc1cnc(NC(=O)c2ccc(Cl)nc2)s1 3.16%
CCc1ccc(OCC(=O)NCC(c2ccc(Cl)cc2)N2CCCCC2)cc1 (stereo not given) -3.22%
COc1ccc2c(CC(=O)N3CCc4cc(OC)c(OC)cc4C3)coc2c1 1%
CCSc1nc(-c2ccc(OC)cc2)cc(-c2ccc(OC)cc2)c1C#N 4.06%

Potency, active:
NS(=O)(=O)c1cccc(NC(=O)CSc2nc3ccccc3n2-c2ccccc2)c1 79.4 µM
C#CCOc1ccccc1/C=C1/C(=O)ON=C1C 50.1 µM
Cc1nc([N+](=O)[O-])nn1C12CC3CC(CC(Br)(C3)C1)C2 15.8 µM
Nn1cnnc1N/N=C/c1cc([N+](=O)[O-])c(Cl)cc1Cl 50.1 µM
Cn1c(=O)c([N+](=O)[O-])c(Oc2ccccc2)c2ccccc21 20 µM
CC(C)(C)C1C/C(=C/c2ccco2)C(=O)/C(=C/c2ccco2)C1 (stereo not given) 20 µM
COc1ccc(-c2oc3ncn(Cc4ccco4)c(=N)c3c2-c2ccc(OC)cc2)cc1 39.8 µM
CCc1c(C)sc(NC(=O)c2cccs2)c1C(N)=O 14.1 µM
CN(C)c1cc(N)c2ccccc2n1 (tested in a mixture with another compound) 56.2 µM
COc1cc(OC)c(C(=S)N2CCCC2)cc1OC 20 µM
CCOC(=O)c1sc(NC(=O)CSc2nc(C)cc(C(F)(F)F)n2)c(C#N)c1C 20 µM
CCOC(=O)C(=O)C1C(=O)Nc2ccccc21 (stereo not given) 25.1 µM
Oc1ccc(CNc2ccccc2O)cc1 50.1 µM
Cc1ccc(OCC(=O)Nc2nnc(-c3ccco3)s2)cc1 79.4 µM
CC(NC(=O)CSc1nc2c(cc1C#N)CN(C)CC2)c1ccccc1 (stereo not given) 56.2 µM
Cc1ccc(-n2c(N)c(C(=O)N3CCOCC3)sc2=S)c(C)c1 28.2 µM
O=C(NNc1ccccn1)c1ccc(Cl)nc1 56.2 µM
Cc1ccc(S(=O)(=O)C(C#N)c2nc3ccccc3nc2N2CCCC2)cc1C (stereo not given) 50.1 µM
